Data reported in article PMC6925144, “A prospective compound screening contest identified broader inhibitors for Sirtuin 1” (Scientific Reports, 2019).
The full ranking holds about 3,200 compounds; the median of “TSA(without NAD+) / Primary screening (TSA) / delta Tm (K)” is about -0.07, and the highest 2% start at about 0.37. Only a selection was taken, and the highest values are over-represented in it overall.

biological target: NAD-dependent deacetylase Sirtuin 1 (human, UniProt Q96EB6); assay: primary screen, delta tm; set-up: single well (n = 1); details: 10 µM
Sequence (Q96EB6 2-747 limits assumed): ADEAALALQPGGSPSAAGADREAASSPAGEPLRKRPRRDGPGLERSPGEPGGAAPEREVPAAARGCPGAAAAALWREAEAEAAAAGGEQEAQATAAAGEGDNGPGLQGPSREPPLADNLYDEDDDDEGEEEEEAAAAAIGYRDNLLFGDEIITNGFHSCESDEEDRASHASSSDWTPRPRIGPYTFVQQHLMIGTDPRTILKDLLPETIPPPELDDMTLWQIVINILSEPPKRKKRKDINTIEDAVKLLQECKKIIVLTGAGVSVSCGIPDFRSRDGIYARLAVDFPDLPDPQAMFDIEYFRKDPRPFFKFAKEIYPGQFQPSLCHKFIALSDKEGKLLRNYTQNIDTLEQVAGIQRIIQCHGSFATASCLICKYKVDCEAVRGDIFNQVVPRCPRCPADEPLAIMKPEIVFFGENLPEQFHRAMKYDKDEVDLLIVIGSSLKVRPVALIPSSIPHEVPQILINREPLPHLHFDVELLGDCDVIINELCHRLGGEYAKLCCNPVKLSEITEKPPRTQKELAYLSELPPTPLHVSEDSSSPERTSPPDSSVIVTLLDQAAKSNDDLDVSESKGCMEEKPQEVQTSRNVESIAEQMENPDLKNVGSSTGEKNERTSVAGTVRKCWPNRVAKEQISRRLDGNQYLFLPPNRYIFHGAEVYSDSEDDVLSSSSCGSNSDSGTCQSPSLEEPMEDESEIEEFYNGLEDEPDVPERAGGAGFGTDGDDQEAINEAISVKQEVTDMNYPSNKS
Protocol: A total of 3,192 compounds extracted from the proposed lists were first screened by thermal shift assay (TSA), which determined a melting temperature shift (ΔTm) of Sirtuin 1 upon the addition of a test compound at a concentration of 10 µM (n = 1) with primary hit criteria of ΔTm > 0.45 K or ΔTm < −1.5 K. Primary hits (48 compounds) were retested in the same assay at three concentrations (5, 10, 20 µM, n = 4) for hit confirmation and for dose-dependency check. Secondary hits (41 compounds) were checked their selectivity for Sirtuin 1 based on counterscreening on unrelated protein targets (bovine carbonic anhydrase (CA) and recombinant SH2 domain of hABL1 kinase (ABL1)) at three different concentrations (5, 10, 20 µM, n = 4), which yielded 38 hit compounds, hereafter referred to as TSA hits. The TSA screening above was conducted in the absence of NAD+.

Row | SMILES | TSA(without NAD+) / Primary screening (TSA) / delta Tm (K)
1 | CCNC(=O)c1cccc(NC(=O)C2CCN(S(=O)(=O)c3cc(C(C)(C)C)ccc3C)CC2)c1 | 0.17 K
2 | O=C(CC12CC3CC(CC(C3)C1)C2)NCC(=O)Nc1ccc(Sc2nc3ccccc3[nH]2)cc1 | 0.18 K
3 | Cc1ccc(N(C)S(=O)(=O)c2cccc(C(=O)Nc3ccccc3C(F)(F)F)c2)cc1 | -0.13 K
4 | NC(=O)COC(=O)c1ccc(OCC(=O)Nc2cccc(C(F)(F)F)c2)cc1 | -0.02 K
5 | CCCn1nnnc1CN1C(=O)NC(Cc2c[nH]c3ccccc23)C1=O (centres unmarked) | -0.28 K
6 | O=C(NCc1cccc(NC(=O)C2CC2)c1)c1ccc(C(=O)c2ccccc2)cc1 | -0.11 K
7 | O=C(CCc1ccc2c(c1)OCO2)N1CCc2[nH]c3ccccc3c2C1 | -0.15 K
8 | Cc1c(CCC#N)c(Cl)n2c(nc3ccccc32)c1C#N | -0.04 K
9 | CN(CC(=O)Nc1cccc2ccccc12)C(=O)C1=COCCO1 | -0.23 K
10 | Cc1ccc(Nc2nnc(SCC(=O)Nc3cc(C)c(C)cc3[N+](=O)[O-])s2)cc1 | -0.03 K
11 | O=C(Nc1cccc(-c2nc(C3CC3)no2)c1)c1cccc(NC(=O)C2CCCCC2)c1 | 0.42 K
12 | NS(=O)(=O)c1ccc(C(=O)Nc2ccc3c(c2)-c2ccccc2C3)cc1 | 0.23 K
13 | Cn1cc(C(=O)Nc2cccc(C3(C)NC(=O)NC3=O)c2)c2ccccc21 (centres unmarked) | -0.14 K
14 | COc1ccc(N(C)S(=O)(=O)c2cccc(C(=O)Nc3cccc(C#N)c3)c2)cc1 | 0.22 K
15 | Cc1ccc(N(C)S(=O)(=O)c2cccc(C(=O)Nc3ccc(C(N)=O)cc3)c2)cc1 | 0.46 K
16 | NC(=O)c1ccc(COC(=O)c2cc3c(ccc4ccccc43)[nH]2)cc1 | 0.05 K
17 | COc1ccc2[nH]cc(C3CCN(C(=O)c4coc(C)c4)CC3)c2c1 | -0.03 K
18 | Cc1ccc(N(C)S(=O)(=O)c2cccc(C(=O)N(C)Cc3ccccc3Cl)c2)cc1 | -0.24 K
19 | CCOc1ccc(CCNC(=O)COC(=O)CNC(=O)C23CC4CC(CC(C4)C2)C3)cc1OCC | 0.03 K
20 | CC(C)Oc1ccc(C(=O)C2=C(O)C(=O)N(CCCN3CCOCC3)C2c2cccs2)cc1 (centres unmarked) | -0.23 K

Row | SMILES | TSA(without NAD+) / Primary screening (TSA) / delta Tm (K)
21 | CCCCCCCCNC(=O)/C(C#N)=C/c1c[nH]c2ccccc12 | 0.58 K
22 | NC(=O)c1ccc(CN2CCSCC2)cc1 | 0.06 K
23 | CCCOc1ccc(C(=O)C2=C(O)C(=O)N(CCCN3CCOCC3)C2c2ccccc2F)cc1 (centres unmarked) | -0.27 K
24 | Cc1ccc(C23CC4CC(CC(C(=O)OCC(=O)Nc5ccc(S(N)(=O)=O)cc5)(C4)C2)C3)cc1 | 0.32 K
25 | c1ccc(CN2CCCCCC2)c(CNc2ccc3nnnn3n2)c1 | -0.11 K
26 | COc1ccc(NC(=O)C2=COCCO2)cc1S(=O)(=O)N1CCOCC1 | -0.13 K
27 | Cc1cccc(Nc2nnc(SCC(=O)Nc3ccc(C(N)=O)cc3)s2)c1 | -0.04 K
28 | CCn1c2ccccc2c2cc(NC(=O)C(C)OC(=O)c3cccc(S(=O)(=O)Nc4ccc(Cl)cc4)c3)ccc21 (centres unmarked) | 0.56 K
29 | COc1cc(NC(C)C(=O)Nc2ccc(C(N)=O)cc2)cc(OC)c1OC (centres unmarked) | -0.18 K
30 | O=C1NC(=S)N/C1=C/c1ccc(-c2ccccc2F)o1 | 0.05 K
31 | CC(=O)N(c1nn(CN2CCN(c3ccc(C(N)=O)cn3)CC2)c(=S)s1)C1CC1 | -0.23 K
32 | CC1CCc2[nH]c3ccc(C(=O)Nc4cccc(S(=O)(=O)N(C)c5ccccc5)c4)cc3c2C1 (centres unmarked) | 0.42 K
33 | CCc1cc2c(N3CCCC3)nc(C)nc2s1 | -0.07 K
34 | COc1ccc(NC(=O)CSc2nnc(Nc3ccc(SC(F)F)cc3)s2)cc1OC | 0.73 K
35 | Cc1ccc(NC(=O)CN2CCN(C(=O)c3ccc(-c4ccc(Cl)cc4)o3)CC2)cc1 | 0.08 K
36 | O=C1/C(=C\c2ccc(Br)cc2)CC/C1=C/c1ccccc1OC(F)F | -0.08 K
37 | Cc1ccc(NC(=O)c2cccc(S(=O)(=O)N(C)c3ccc(C)cc3)c2)cc1 | 0.45 K
38 | Cc1ccc(-c2nn(-c3ccccc3)cc2C(=O)NCc2nnc3ccccn23)cc1 | -0.03 K
39 | O=C1CCCCC(C(=O)Nc2ccc(-c3nc4ccccc4[nH]3)cc2)N1 (centres unmarked) | -0.03 K
40 | NC(=O)c1cccc(CN2CCCC2c2ccsc2)c1 (centres unmarked) | -0.08 K

Row | SMILES | TSA(without NAD+) / Primary screening (TSA) / delta Tm (K)
41 | O=C(COC(=O)CNC(=O)C12CC3CC(CC(C3)C1)C2)Nc1ccccc1Cc1ccccc1 | 0.13 K
42 | Cc1ccc(N(C)S(=O)(=O)c2cccc(C(=O)NCCc3c[nH]c4ccccc34)c2)cc1 | 0.23 K
43 | CC(=O)N1Cc2ccccc2CC1C(=O)NC1CCOc2ccccc21 (centres unmarked) | -0.13 K
44 | CCc1c(C)c(C#N)c2nc3ccccc3n2c1S | 0.39 K
45 | COc1ccc(C(=O)C2=C(O)C(=O)N(CCCN3CCOCC3)C2c2ccccc2)cc1C (centres unmarked) | 0.06 K
46 | COc1ccc(C(=O)C2=C(O)C(=O)N(CCCN3CCOCC3)C2c2ccco2)cc1Cl (centres unmarked) | 0.02 K
47 | COc1ccc(/C=N/c2ccc(C(=O)O)cc2)cc1Br | 0.07 K
48 | Cc1cc(F)ccc1N1CCCC(Nc2ccc3nnnn3n2)C1 (centres unmarked) | 0.63 K
49 | COc1ccc(N(C)S(=O)(=O)c2cccc(C(=O)Nc3ccc4ccccc4c3)c2)cc1 | 0.82 K
50 | O=C1/C(=C/NNC(=O)C23CC4CC(CC(C4)C2)C3)c2ccccc2C(=O)N1Cc1ccccc1 | 0.46 K
51 | O=C(NN/C=C1/C(=O)N(c2cccc(C(F)(F)F)c2)C(=O)c2ccccc21)c1cccc(S(=O)(=O)Nc2ccccc2Cl)c1 | 1.45 K
52 | Cn1c2ccccc2c2cc(S(=O)(=O)NCc3cccc(NC(=O)C4CC4)c3)ccc21 | -0.03 K
53 | Cc1ccc(C(=O)Nc2ccc(NC(=O)NCC3CCCO3)cc2)cn1 (centres unmarked) | 0.52 K
54 | Cc1ccc(N(C)S(=O)(=O)c2cccc(C(=O)Nc3cccc(C(=O)NC4CC4)c3)c2)cc1 | 0.06 K
55 | O=C(c1cnc2ccccc2n1)N1CCCC1c1nc2ccccc2s1 (centres unmarked) | -0.04 K
56 | O=C(NO)c1cccc(C(F)(F)F)c1 | -0.13 K
57 | Cc1nn(CC(=O)N2CCC(N3CCCC3C(N)=O)CC2)cc1-c1ccccc1 (centres unmarked) | -0.22 K
58 | CC(=O)N1N=C(c2ccc(O)cc2)CC1c1ccccc1 (centres unmarked) | 0.07 K
59 | COc1ccc(N(C)S(=O)(=O)c2cccc(C(=O)Nc3ccc(Br)cc3F)c2)cc1 | 0.07 K
